# Results filed as inconclusive are left out. Active and inactive are the calls of the source. Calls follow the shape of the full dose curve.
# Molecular target: Polyunsaturated fatty acid lipoxygenase ALOX15 (Homo sapiens) (UniProt P16050)
# Assay: Inhibitors of 12-hLO (12-human lipoxygenase): 15hLO-1 Cuvette-Based Inhibition Counterscreen Assay for 12hLO Followup Compounds
# Settings: purified 15hLO-1, UV 234 nm product formation
# Description: Human lipoxygenase 15hLO-1 is a member of the closely related lipoxygenase family of enzymes which catalyze the site-specific oxidation of arachidonic acid to various hormone precursor molecules and as such is a candidate for drug development in a variety of disease areas, such as cancer and inflammation. The enzyme activity of 15hLO-1 was determined by a direct measurement of product formation by monitoring the absorbance at 234 nm in a 2 mL cuvette. IC50 values of inhibitors were obtained by measuring the enzymatic rate at a variety of concentrations (Carroll et al, Segraves et al). A purified preparation of human 15hLO-1 was supplied by Professor Ted Holman, University of California, Santa Cruz. This assay was run against 12hLO followup compounds with the goal of identifying selective 12hLO inhibitors. Assay Provider: Holman, T.R., University of California, Santa Cruz Screening Center PI: Austin, Christopher P. Screening Center: NIH Chemical Genomics Center
# For control experiments, 2 mL of substrate buffer (10 uM arachidonic acid / 25 mM HEPES / 0.01% (v/v) Triton X-100, pH 8.0) was aliquoted in a cuvette with a magnetic stir bar. After equilibrium was ensured, an aliquot of inhibitor solvent was added (DMSO), and equilibrium was once again assured. […] 3; No change in absorbance ensured. […] 5; No change in absorbance ensured. […]
# Chain of Polyunsaturated fatty acid lipoxygenase ALOX15 (Homo sapiens) (P16050 whole entry, looked up): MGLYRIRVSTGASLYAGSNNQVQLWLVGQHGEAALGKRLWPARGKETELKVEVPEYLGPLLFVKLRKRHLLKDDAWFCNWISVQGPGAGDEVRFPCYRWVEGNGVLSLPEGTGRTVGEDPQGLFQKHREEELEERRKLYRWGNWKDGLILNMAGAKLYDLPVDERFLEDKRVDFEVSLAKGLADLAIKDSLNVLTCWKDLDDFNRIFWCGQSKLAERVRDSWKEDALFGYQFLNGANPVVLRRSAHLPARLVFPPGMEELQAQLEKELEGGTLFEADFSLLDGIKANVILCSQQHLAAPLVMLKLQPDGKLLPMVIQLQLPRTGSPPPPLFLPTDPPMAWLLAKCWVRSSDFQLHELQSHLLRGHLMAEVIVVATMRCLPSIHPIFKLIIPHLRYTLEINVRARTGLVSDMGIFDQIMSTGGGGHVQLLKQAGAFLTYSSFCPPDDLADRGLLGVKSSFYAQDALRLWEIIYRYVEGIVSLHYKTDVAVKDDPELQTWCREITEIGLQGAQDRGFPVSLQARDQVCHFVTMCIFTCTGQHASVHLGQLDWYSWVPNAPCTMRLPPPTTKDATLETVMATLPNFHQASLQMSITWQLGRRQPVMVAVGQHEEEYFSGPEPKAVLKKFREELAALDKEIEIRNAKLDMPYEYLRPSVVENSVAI
smiles,measurement,value
CC(Oc1ccc(Cl)cc1Cl)C(=O)Nc1ccc(S(=O)(=O)Nc2cnc3ccccc3n2)cc1 (stereo unspecified),Potency,30.8 µM (active)

# Reference: PubChem BioAssay AID493220 (National Center for Advancing Translational Sciences (NCATS), 2011)
